Sampled rows, rich in hits. Any-hit rate of the full collection: about 7.9%.
MCF10A rerep = A quantitative high throughput screen for small molecules that induce DNA re-replication in MCF 10a normal breast cells; MCF 10A DNA re-replication, Hoechst nuclear intensity, 48 h; Potency, µM (titrated, usually from 46.1 µM), actives largely listed as activators; 350,000 tested, 2.9% active; AID 624296, 2012; note: nearly all actives have a fitted effect of over 50% in size
KB-V1 cytotox = qHTS assay for MDR1-selective chemotherapeutics: Primary screen using the drug-selected MDR subline cells KB-V1; Potency, µM (series often up to 46.1 µM), most hits filed as cytotoxic; KB-V1 MDR cells viability, CellTiter-Glo, 72 h; 400,000 tested, 3.4% active; note: nearly all actives have a fitted effect of over 60% in size
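Cytotoxicity toward P-gp-expressing KB-V1 cells was determined as loss of CellTiter-Glo luminescence after 72 h at 37 degrees C. Compounds were tested in quantitative HTS format across a concentration range, with curves fitted to normalized data.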
HT1080-NT tox = qHTS for induction of synthetic lethality in tumor cells producing 2HG: qHTS for the HT-1080-NT fibrosarcoma cell line; HT-1080-NT fibrosarcoma viability, CellTiter-Glo ATP luminescence, 48 h; Potency, µM (series often up to 46.1 µM), actives largely listed as cytotoxic; 360,000 tested, 1.6% active; AID 686970, 2013;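 note: NT is the 2HG producing partner of a matched IDH1 knockdown line; nearly all actives have a fitted effect of over 55% in size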
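A 48-hour cytotoxicity screen used HT-1080-NT cells plated 2 hours before compound delivery. ATP-based CellTiter-Glo luminescence measured viability, normalized to DMSO and no-cell controls.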
KB-3-1 cytotox = qHTS assay for MDR1-selective chemotherapeutics: Primary screen using the parental adenocarcinoma cell KB-3-1; KB-3-1 viability, CellTiter-Glo ATP luminescence, 72 h; Potency, µM (doses to about 46.1 µM), actives largely listed as cytotoxic; AID 1347075, 2019; 400,000 tested, 1.4% active; note: nearly all actives have a fitted effect of over 60% in size
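Parental KB-3-1 adenocarcinoma cells in phenol-red-free DMEM with 10% FBS were pin-treated with compounds at several concentrations, incubated 72 h at 37 °C, and viability read by CellTiter-Glo luminescence; concentration-effect curves were fitted after normalization.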
SW480 rerep = A quantitative high throughput screen for small molecules that induce DNA re-replication in SW480 colon adenocarcinoma cells | 340,000 tested, 1.8% active | Potency, µM (series often up to 46.1 µM), actives largely listed as activators | SW480 DNA re-replication, Hoechst DNA content imaging, 48 h; note: nearly all actives have a fitted effect of over 55% in size
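Hoechst fluorescence of nuclei (405 nm excitation, 500-530 nm emission) measured by plate-scanning imager after 48 hr compound exposure at 37 C; re-replication scored as increased number of nuclei with elevated intensity.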
HT1080 IDH1KD tx = qHTS for induction of synthetic lethality in tumor cells producing 2HG: qHTS for the HT-1080-IDH1KD cell line; Potency, µM (highest dose often 46.1 µM), actives largely listed as cytotoxic; HT-1080 IDH1 knockdown viability, ATP luminescence, 48 h; 360,000 tested, 2% active; AID 686971, 2013
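% activity derives from luminescence (CellTiter-Glo), normalised to DMSO and no-cell wells. HT-1080-IDH1KD cells, 750/well, had 48 h compound exposure at 37 °C.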
Numbers stand for hits; i = inactive; ? = inconclusive; nt = no result given; [ ] = another dose, or the depositor's remark. Calls come from the whole dose curve; as a rule, active = well fitted curve in the direction sought with a large enough effect; inconclusive = small, poorly fitted or top-dose-only effect, or another doubt; inactive = no such curve, though single readings can be large; an effect the other way counts as inactive or inconclusive.

SMILES	MCF10A rerep	KB-V1 cytotox	HT1080-NT tox	KB-3-1 cytotox	SW480 rerep	HT1080 IDH1KD tx
CCC(C(=O)NCCc1ccccc1)n1nc(C)n2c(cc3sccc32)c1=O (configuration not stated)	nt	i	nt	i	nt	nt
CCn1c(=O)cc(OCC(=O)NCc2ccccc2Cl)c2ccccc21	nt	i	nt	i	nt	nt
CCn1nc(NC(=O)CC(C)C)c2cc3cccc(C)c3nc21	9.2µM	i	i	i	20.6µM	i
COc1ccc(N2C(=NC(=O)CCC3CCCC3)SC3CS(=O)(=O)CC32)cc1 (configuration not stated)	i	i	i	i	i	i
COc1ccc(Cl)cc1NC(=O)Cn1c(=O)n(CCC(=O)NCc2ccc3c(c2)OCO3)c(=O)c2ccccc21	nt	i	nt	i	nt	nt
O=C(Cn1nc(-c2ccccc2)c2cnc3ccc(F)cc3c21)NC1CCCC1	nt	i	nt	i	nt	nt
COc1ccc(CCC(=O)NCCc2csc(-c3ccc(C(F)(F)F)cc3)n2)cc1	nt	i	nt	i	nt	nt
CCCC(=O)O[C@]1(C(=O)CCl)[C@@H](C)C[C@H]2[C@@H]3CCC4=CC(=O)C=C[C@]4(C)[C@@]3(F)C(=O)C[C@@]21C	?	13µM	i	i	i	i
CCCCOc1ccc(-c2cn3ccccc3n2)cc1[N+](=O)[O-]	11.6µM	?	i	i	i	?
Cc1ccc(Nc2cccccc2=O)cc1	i	i	i	i	i	29.1µM
Cc1ccc(S(=O)(=O)N(C)c2ccc(OCC(=O)Nc3nc(-c4ccccc4)cs3)cc2)cc1	?	i	i	i	i	i
CC(=O)Nc1ccc2nc3c(=O)n(C)c(=O)n(C)c3nc2c1C	nt	i	nt	i	nt	nt
CCS(=O)(=O)c1ccc2oc(SCC(=O)NC34CC5CC(CC(C5)C3)C4)nc2c1	i	14.6µM	i	i	i	i
O=C(COc1ccc(Cl)cc1Cl)NCc1ccncc1	i	18µM	i	i	i	i
CCOc1ccc(-c2cn3ccccc3n2)cc1[N+](=O)[O-]	20.6µM	?	14.6µM	i	?	16.4µM
O=C(OCn1ncc(Br)c(Br)c1=O)c1ccccc1Cl	7.9µM	5.8µM	8.2µM	18µM	5.6µM	6.5µM
CCc1nnc(NS(=O)(=O)c2ccc(NCc3cc(Cl)ccc3O)cc2)s1	i	i	i	i	i	i
Cn1c(-c2ccc(C#N)cc2)c(C#Cc2ccccc2)c2ccccc21	?	i	i	i	1.3µM	i
CCc1ccc(-c2nn(CC(=O)NC3CCCC3)c3c2cnc2ccc(C)cc23)cc1	nt	i	nt	i	nt	nt
CC(C)(C)NC(=S)N/N=C\c1ccc(-c2ccc([N+](=O)[O-])cc2)o1	16.4µM	i	i	?	20.6µM	i
c1ccc(CN=C2NN=C(c3ccccc3)CS2)cc1	i	i	i	?	i	i
N#CCCn1cc(/C=C2\NC(=S)N(c3ccccc3)C2=O)c(-c2ccc(-c3ccccc3)cc2)n1	5.8µM	i	i	?	?	i
CCC(C)n1cnc2c(c1=O)c1nc3ccccc3nc1n2Cc1ccc(OC)cc1 (configuration not stated)	?	15µM	?	i	i	i
C=CCN(CC=C)C(=O)c1cc(Cl)ccc1[N+](=O)[O-]	i	i	i	i	i	i
CCC(C)NC(=O)COC(=O)c1cc([N+](=O)[O-])ccc1Sc1nc(C)cs1 (configuration not stated)	?	i	i	i	i[9.22 µM]	i
c1ccc2c(c1)[nH]c1c(N3CCOCC3)ncnc12	i	?	i	i	i	i
CCCCN(CCCC)C(=O)c1cc(Cl)ccc1[N+](=O)[O-]	i	23.1µM	i	i	?	i
CN1CCN(CC(O)COC(c2ccc(Cl)cc2)c2ccc(Cl)cc2)CC1 (configuration not stated)	21µM	i	?	i	i	?

Screens deposited in PubChem by National Center for Advancing Translational Sciences (NCATS).
